The source made the active and inactive calls. How the source made its calls, unless noted: active means hit-call score of the fitted dose curve at least 0.9, where 1 is the maximum; inactive means score below 0.9.
Key:
[1] = read-out: Protein phosphatase 2A (PPP2R4), PTPA (gene 5524); experiment: LTEA_HepaRG_PPP2R4: Life Technologies and Expression Analysis (LTEA) Assay for Protein phosphatase 2A (PPP2R4) using HepaRG (AID 2283522); conditions: mRNA level, 48 h; actives raise or lower the signal
Procedure, shortened: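 Using HepaRG cultures maintained in 0.5% DMSO, chemicals are tested 48 h at up to 100 uM in duplicate. Induction or suppression of PPP2R4 mRNA, measured by qRT-PCR, is fitted bidirectionally against the vehicle baseline.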

[2] = read-out: Phosphatase and tensin (PTEN), PTEN (gene 5728); experiment: LTEA_HepaRG_PTEN: Life Technologies and Expression Analysis (LTEA) Assay for Phosphatase and tensin (PTEN) using HepaRG (AID 2283523); conditions: mRNA level, 48 h; actives raise or lower the signal
Procedure, shortened: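 HepaRG, 48 h exposure, 8-pt half-log series from 100 uM top, 0.5% DMSO vehicle, duplicates. Readout: Fluidigm qRT-PCR of PTEN transcript; housekeeping normalization (ACTB, GAPDH, POLR2A). Gain or loss fitted relative to DMSO baseline.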

[3] = read-out: solute carrier (SLC22A1), SLC22A1 (gene 6580); experiment: LTEA_HepaRG_SLC22A1: Life Technologies and Expression Analysis (LTEA) Assay for solute carrier (SLC22A1) using HepaRG (AID 2283524); conditions: mRNA level, 48 h; actives raise or lower the signal;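 on AC50: differentiated human HepaRG liver cells in serum-free induction medium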
Procedure, shortened: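 qRT-PCR readout (TaqMan, Fluidigm arrays) of SLC22A1 transcript, normalized to three housekeeping genes; bidirectional curve fit relative to 0.5% DMSO vehicle. Differentiated human HepaRG cells, 48 h chemical exposure, top concentration 100 uM, half-log steps, eight points.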

[4] = read-out: Pyruvate Dehydrogenase Kinase 4 (PDK4), PDK4 (gene 5166); experiment: LTEA_HepaRG_PDK4: Life Technologies and Expression Analysis (LTEA) Assay for Pyruvate Dehydrogenase Kinase 4 (PDK4) using HepaRG (AID 2283525); conditions: mRNA level, 48 h; actives raise or lower the signal
Procedure, shortened: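 HepaRG (human liver line), 48 h chemical exposure, 8-pt half-log CRC top 100 uM, 0.5% DMSO vehicle, duplicates. Readout: TaqMan qRT-PCR of PDK4 mRNA, housekeeping-normalized; gain/loss fit relative to DMSO baseline.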

[5] = read-out: NAD(P)H dehydrogenase [quinone] 1 (NQO1), NQO1 (gene 1728); experiment: LTEA_HepaRG_NQO1: Life Technologies and Expression Analysis (LTEA) Assay for NAD(P)H dehydrogenase [quinone] 1 (NQO1) using HepaRG (AID 2283526); conditions: mRNA level, 48 h; actives raise or lower the signal
Procedure, shortened: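 In this assay, gene expression is read by qRT-PCR after 48 h exposure of HepaRG cells to eight concentrations (max 100 uM, half-log) in 0.5% DMSO. Each chemical runs in duplicate, and activity is scored relative to vehicle.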

[6] = read-out: Nuclear factor erythroid 2-related factor 2 (Homo sapiens) (UniProt Q16236); experiment: LTEA_HepaRG_NFE2L2: Life Technologies and Expression Analysis (LTEA) Assay for Nuclear factor erythroid 2-related factor 2 (NFE2L2) Transcription Factor using HepaRG (AID 2283527); conditions: mRNA level, 48 h; actives raise or lower the signal
Procedure, shortened: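 HepaRG, 48 h dosing, 8-pt half-log series from 100 uM in 0.5% DMSO, duplicates. Read-out: NFE2L2 mRNA by qRT-PCR (ACTB/GAPDH/POLR2A normalization). Bidirectional curve fit vs DMSO baseline.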

[7] = read-out: succinate dehydrogenase complex iron sulfur subunit B (SDHB), SDHB (gene 6390); experiment: LTEA_HepaRG_SDHB: Life Technologies and Expression Analysis (LTEA) Assay for succinate dehydrogenase complex iron sulfur subunit B (SDHB) using HepaRG (AID 2283528); conditions: mRNA level, 48 h; actives raise or lower the signal
Procedure, shortened: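 Readout is SDHB transcript level by qRT-PCR, normalised to three housekeeping genes and fitted bidirectionally against 0.5% DMSO vehicle. Human HepaRG cells were treated for 48 h at up to 100 uM.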

[8] = read-out: Signal transducer and activator of transcription 3 (Homo sapiens) (UniProt P40763); experiment: LTEA_HepaRG_STAT3: Life Technologies and Expression Analysis (LTEA) Assay for Signal transducer and activator of transcription (STAT3) using HepaRG (AID 2283529); conditions: mRNA level, 48 h; actives raise or lower the signal
Procedure, shortened: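 HepaRG, 48 h exposure, 8-pt half-log series (top 100 uM), 0.5% DMSO vehicle, duplicates. Readout: STAT3 transcript by Fluidigm qRT-PCR, housekeeping-normalized; bidirectional fit vs DMSO baseline.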

[9] = read-out: solute carrier (SLCO1B1), SLCO1B1 (gene 10599); experiment: LTEA_HepaRG_SLCO1B1: Life Technologies and Expression Analysis (LTEA) Assay for solute carrier (SLCO1B1) using HepaRG (AID 2283530); conditions: mRNA level, 48 h; actives raise or lower the signal
Procedure, shortened: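 Human HepaRG cultures treated for 48 h with an eight-concentration half-log series topping at 100 uM; SLCO1B1 measured by qRT-PCR and fitted bidirectionally relative to DMSO.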

[10] = read-out: sulfotransferase 2A1 (SULT2A1), SULT2A1 (gene 6822); experiment: LTEA_HepaRG_SULT2A1: Life Technologies and Expression Analysis (LTEA) Assay for sulfotransferase 2A1 (SULT2A1) using HepaRG (AID 2283531); conditions: mRNA level, 48 h; actives raise or lower the signal
Procedure, shortened: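 Gene-expression endpoint in a human liver cell line: SULT2A1 mRNA change after 48 h chemical treatment, curves fitted in both directions relative to 0.5% DMSO vehicle. Concentrations spanned eight half-log steps from 100 uM.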

[11] = read-out: Transforming Growth Factor (TGFA), TGFA (gene 7039); experiment: LTEA_HepaRG_TGFA: Life Technologies and Expression Analysis (LTEA) Assay for Transforming Growth Factor (TGFA) using HepaRG (AID 2283532); conditions: mRNA level, 48 h; actives raise or lower the signal
Procedure, shortened: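 qRT-PCR read-out of TGFA transcript, normalized to three housekeeping genes, fitted bidirectionally against 0.5% DMSO baseline. Human HepaRG cultures received chemicals for 48 h at eight half-log concentrations, top 100 uM.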

[12] = read-out: Transforming Growth Factor (TGFB1), TGFB1 (gene 7040); experiment: LTEA_HepaRG_TGFB1: Life Technologies and Expression Analysis (LTEA) Assay for Transforming Growth Factor (TGFB1) Transporter using HepaRG (AID 2283533); conditions: mRNA level, 48 h; actives raise or lower the signal
Procedure, shortened: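 Eight-point concentration-response (max 100 uM, half-log) in HepaRG under serum-free induction conditions, 48 h. TGFB1 mRNA by qRT-PCR, housekeeping-normalized.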

TIMP1, TIMP1 (gene 7076) = experiment: LTEA_HepaRG_TIMP1: Life Technologies and Expression Analysis (LTEA) Assay for TIMP1 using HepaRG (AID 2283534); conditions: mRNA level, 48 h; actives raise or lower the signal
Procedure, shortened: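 TIMP1 induction or repression in HepaRG cells after 48 h chemical exposure (eight concentrations, highest 100 uM), assessed by normalized qRT-PCR with bidirectional fitting to DMSO controls.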

[13] = read-out: Tumor necrosis factor receptor 1 (TNFRSF1A), TNFRSF1A (gene 7132); experiment: LTEA_HepaRG_TNFRSF1A: Life Technologies and Expression Analysis (LTEA) Assay for Tumor necrosis factor receptor 1 (TNFRSF1A) using HepaRG (AID 2283535); conditions: mRNA level, 48 h; actives raise or lower the signal
Procedure, shortened: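 Assay uses 48 h chemical treatment of differentiated HepaRG monolayers, tested in duplicate at eight concentrations from 100 uM downward in 0.5% DMSO. mRNA is normalized to ACTB, GAPDH and POLR2A, with induction or suppression fitted relative to vehicle.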

[14] = read-out: Thyroid Hormone Responsive (THRSP), THRSP (gene 7069); experiment: LTEA_HepaRG_THRSP: Life Technologies and Expression Analysis (LTEA) Assay for Thyroid Hormone Responsive (THRSP) using HepaRG (AID 2283536); conditions: mRNA level, 48 h; actives raise or lower the signal
Procedure, shortened: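 qRT-PCR read-out (Fluidigm TaqMan), housekeeping-normalized (ACTB/GAPDH/POLR2A). HepaRG, 48 h chemical exposure, 8-pt half-log series from 100 uM in 0.5% DMSO, duplicates. Bidirectional curve fit vs 0.5% DMSO baseline.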

[15] = read-out: Cellular tumor antigen p53 (Homo sapiens) (UniProt P04637); experiment: LTEA_HepaRG_TP53: Life Technologies and Expression Analysis (LTEA) Assay for Tumor Protein P53 (TP53) using HepaRG (AID 2283537); conditions: mRNA level, 48 h; actives raise or lower the signal
Procedure, shortened: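 Read-out is TP53 transcript level by microfluidic qRT-PCR, normalised to three housekeeping genes and fitted bidirectionally against DMSO. Human HepaRG cells received compounds for 48 h, highest concentration 100 uM.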

[16] = read-out: UDP glucuronosyltransferase (UGT1A1), UGT1A1 (gene 54658); experiment: LTEA_HepaRG_UGT1A1: Life Technologies and Expression Analysis (LTEA) Assay for UDP glucuronosyltransferase (UGT1A1) using HepaRG (AID 2283538); conditions: mRNA level, 48 h; actives raise or lower the signal
Procedure, shortened: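 mRNA induction or loss of UGT1A1, by TaqMan qRT-PCR, in duplicate HepaRG wells after 48 h exposure to half-log dilutions topping at 100 uM; DMSO (0.5%) served as baseline.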

[17] = read-out: X-box binding protein 1 (XBP1), XBP1 (gene 7494); experiment: LTEA_HepaRG_XBP1: Life Technologies and Expression Analysis (LTEA) Assay for X-box binding protein 1 (XBP1) using HepaRG (AID 2283540); conditions: mRNA level, 48 h; actives raise or lower the signal
Procedure, shortened: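 Eight concentrations (half-log, highest 100 uM, 0.5% DMSO) tested in duplicate on HepaRG cells over 48 h in serum-free induction medium; qRT-PCR of XBP1 normalised to ACTB, GAPDH, POLR2A.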

[18] = LTEA_HepaRG_LDH_cytotoxicity: Cytotoxicity Assessment in the Life Technologies and Expression Analysis (LTEA) Assay (AID 2283563; active means hit-call score of the fitted dose curve at least 0.9, where 1 is the maximum;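 on AC50: LDH activity released into spent culture medium as a marker of cell death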)
Procedure, shortened: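 Spent-medium LDH after 48 h chemical exposure of HepaRG cells in serum-free induction medium; eight concentrations, half-log dilutions from 100 uM, duplicate wells, fitted upward relative to 0.5% DMSO.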

Measured: AC50

Sequence of Nuclear factor erythroid 2-related factor 2 (Homo sapiens) (Q16236 whole entry, looked up): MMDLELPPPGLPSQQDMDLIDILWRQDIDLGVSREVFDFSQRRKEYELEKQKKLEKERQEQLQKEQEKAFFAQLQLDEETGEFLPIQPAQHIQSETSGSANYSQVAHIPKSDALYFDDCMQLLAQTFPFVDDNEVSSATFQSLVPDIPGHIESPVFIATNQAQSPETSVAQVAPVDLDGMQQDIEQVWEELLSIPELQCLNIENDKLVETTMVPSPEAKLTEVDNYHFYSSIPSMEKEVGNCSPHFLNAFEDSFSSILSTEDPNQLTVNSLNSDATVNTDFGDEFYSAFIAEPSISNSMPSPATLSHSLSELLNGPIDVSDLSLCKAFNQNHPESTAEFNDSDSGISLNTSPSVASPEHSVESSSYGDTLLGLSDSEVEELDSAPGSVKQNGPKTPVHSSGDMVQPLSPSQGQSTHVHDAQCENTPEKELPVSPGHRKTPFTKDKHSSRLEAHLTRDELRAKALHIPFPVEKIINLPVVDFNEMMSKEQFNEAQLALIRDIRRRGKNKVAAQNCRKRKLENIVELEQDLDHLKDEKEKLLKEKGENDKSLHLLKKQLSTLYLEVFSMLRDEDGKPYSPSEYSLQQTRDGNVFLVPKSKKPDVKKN
Sequence of Cellular tumor antigen p53 (Homo sapiens) (P04637 whole entry, looked up): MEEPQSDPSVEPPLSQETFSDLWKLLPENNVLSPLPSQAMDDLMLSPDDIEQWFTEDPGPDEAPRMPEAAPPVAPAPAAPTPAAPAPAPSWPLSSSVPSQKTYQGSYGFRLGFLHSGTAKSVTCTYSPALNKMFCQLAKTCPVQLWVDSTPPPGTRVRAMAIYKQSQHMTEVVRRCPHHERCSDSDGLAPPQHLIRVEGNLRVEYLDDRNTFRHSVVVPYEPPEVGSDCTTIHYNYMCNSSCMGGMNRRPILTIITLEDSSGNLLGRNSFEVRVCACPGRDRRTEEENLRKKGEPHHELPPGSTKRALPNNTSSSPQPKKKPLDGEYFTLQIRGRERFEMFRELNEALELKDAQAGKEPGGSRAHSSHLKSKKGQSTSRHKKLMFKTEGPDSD
Sequence of Signal transducer and activator of transcription 3 (Homo sapiens) (P40763 whole entry, looked up): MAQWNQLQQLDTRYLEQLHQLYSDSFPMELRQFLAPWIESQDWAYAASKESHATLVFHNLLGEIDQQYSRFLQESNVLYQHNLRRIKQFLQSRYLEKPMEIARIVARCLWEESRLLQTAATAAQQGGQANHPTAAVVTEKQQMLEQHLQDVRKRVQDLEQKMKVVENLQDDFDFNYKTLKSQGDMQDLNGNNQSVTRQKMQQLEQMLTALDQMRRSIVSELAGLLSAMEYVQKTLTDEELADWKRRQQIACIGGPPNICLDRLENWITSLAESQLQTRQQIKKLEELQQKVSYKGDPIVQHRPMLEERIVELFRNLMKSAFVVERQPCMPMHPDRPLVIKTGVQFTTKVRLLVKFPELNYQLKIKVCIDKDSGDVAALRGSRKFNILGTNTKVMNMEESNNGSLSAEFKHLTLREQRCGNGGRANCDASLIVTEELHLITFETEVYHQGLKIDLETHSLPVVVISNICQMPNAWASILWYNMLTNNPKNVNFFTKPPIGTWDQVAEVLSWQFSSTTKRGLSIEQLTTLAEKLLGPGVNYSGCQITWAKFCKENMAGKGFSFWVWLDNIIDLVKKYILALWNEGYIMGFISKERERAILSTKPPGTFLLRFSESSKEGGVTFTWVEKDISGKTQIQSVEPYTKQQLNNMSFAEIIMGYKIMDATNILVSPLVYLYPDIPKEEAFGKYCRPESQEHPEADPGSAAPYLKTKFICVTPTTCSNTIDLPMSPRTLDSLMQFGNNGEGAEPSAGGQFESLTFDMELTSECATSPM

Brc1ccc(Oc2ccccc2)cc1
inactive: all assays above

O=[N+]([O-])C(Br)(CO)CO
not listed: [15]
inactive: all other assays above

O=C(Nc1ccccc1)c1ccccc1I
active: [3] 31.1 µM | [4] 9.92 µM | [6] 77.6 µM | [12] 50 µM | [14] 27.1 µM | [16] 13.1 µM | [17] 13.2 µM | [18] 40.5 µM
not listed: [15]
inactive: all other assays above

Nc1ccc(Oc2ccc(N)cc2)cc1
active: [16] 78.9 µM
inactive: all other assays above

OCCOCCO
not listed: [15]
inactive: all other assays above

O=[N+]([O-])c1ccc(Oc2ccc(Cl)cc2Cl)cc1
active: [4] 11.3 µM | [18] 73.8 µM
not listed: [16]
inactive: all other assays above

N#CC(Br)Br
not listed: [10] | [15]
inactive: all other assays above
